# SMN2 splice up: increases expression of the SMN2 splice variant. HEK293 SMN2-luciferase splicing reporter, luminescence, 30-36 h. Potency, µM (series often up to 46.1 µM), for inactives: at the top dose activity change, positive = activation, actives largely listed as activators. 2.8% of 210,000 active; note: % of control where 0% means no effect; nearly all actives have a fitted effect of over 55% in size
#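 HEK293 cells carry an SMN2 […]–luciferase reporter in which exon 7 inclusion puts luciferase in frame. Cells were plated 10-12 h before compound addition, then incubated 30-36 h at 37C. ONE-Glo luminescence was read; sodium butyrate at 4.5 mM final served as control.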
# NPC1 prom act: NPC1 promoter activation | Huh7 NPC1 promoter luciferase reporter, 24 h | AID 485313 | Potency, µM (titrated, usually from 9.22 µM), without a hit: at the highest dose activation, hits mostly activators | 2.4% of 320,000 active; note: % of control where 0% means no effect; nearly all actives have a fitted effect of over 60% in size
#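 Quantitative HTS used a cell-based reporter: Huh7 cells stably bearing the NPC1 promoter upstream of luciferase were treated with compounds for 24 h, and promoter activation was read as luminescence.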
# ELG1 DNA repair: ELG1-dependent DNA repair inhibition; HEK293T ELG1-luciferase reporter, luminescence, 16 h; DNA damage induced by 5-fluorouridine; Potency, µM (series often up to 46.1 µM), inactives show at the highest dose activity change, negative = inhibition, usual class: inhibitors; 2.3% of 330,000 active; AID 504467; note: % is set by controls: 0 for no effect and ±100 for the full control effect; nearly all actives have a fitted effect of over 55% in size
#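 DMSO vehicle served as the neutral condition. Each well held 2,000 cells given 5-fluorouridine plus compound; after 16 hr at 37 °C/5% CO2, ONE-Glo was added and luciferase measured 30 min later.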
# FLuc counter: firefly luciferase modulation, counter-screen for miR-21 project | purified FLuc, Km substrates, luminescence inhibition | Potency, µM (titrated, usually from 57.5 µM), without a hit: at the top dose activity change, negative = inhibition, usual class: inhibitors | 6.9% of 360,000 active;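 note: plate controls were vehicle for no effect and reference inhibitor for full effect; nearly all actives have a fitted effect of over 55% in size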
# Target sequence (P08659 whole entry, looked up): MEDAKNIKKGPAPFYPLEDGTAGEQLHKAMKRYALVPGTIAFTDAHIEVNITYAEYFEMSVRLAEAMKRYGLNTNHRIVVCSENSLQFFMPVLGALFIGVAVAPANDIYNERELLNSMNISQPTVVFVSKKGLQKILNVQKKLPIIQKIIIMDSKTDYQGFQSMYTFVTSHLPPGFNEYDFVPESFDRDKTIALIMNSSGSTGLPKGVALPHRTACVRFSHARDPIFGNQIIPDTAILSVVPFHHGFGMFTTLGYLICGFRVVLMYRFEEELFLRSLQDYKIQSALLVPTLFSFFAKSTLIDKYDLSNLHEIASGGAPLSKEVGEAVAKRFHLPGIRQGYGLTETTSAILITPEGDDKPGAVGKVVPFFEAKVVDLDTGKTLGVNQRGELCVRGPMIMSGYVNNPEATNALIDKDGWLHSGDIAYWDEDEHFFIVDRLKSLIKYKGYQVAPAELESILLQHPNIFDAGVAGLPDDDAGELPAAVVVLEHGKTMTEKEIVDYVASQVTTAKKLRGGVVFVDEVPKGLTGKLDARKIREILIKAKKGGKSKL
#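 Purified P. pyralis luciferase, 10 nM final, with Km-level 10 uM D-luciferin and 10 uM ATP in 50 mM Tris acetate pH 7.5, 10 mM Mg acetate, 0.01% Tween-20, 0.05% BSA; 6-point qHTS titration about 60 µM downward; luminescence read.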
# ELG1 genotoxic: induces genotoxicity in HEK293T cells with luciferase-tagged ELG1. HEK293T ELG1-luciferase reporter, luminescence, 16 h. 1.3% of 330,000 active. Potency, µM (titrated, usually from 46 µM), for the others: at the highest dose activity change, positive = activation, most hits filed as activators; note: % of control where 0% means no effect; nearly all actives have a fitted effect of over 60% in size
#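 Screening used a luciferase reporter fused to human ELG1 in HEK293T cells. Luminescence was read on a CCD plate imager after 16 hr exposure and 30 min ONE-Glo incubation.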
# Rab9 promoter act: activators of Rab9 promoter. Huh7 Rab9 promoter-luciferase reporter, luminescence, 24 h. Potency, µM (top dose mostly 9.22 µM), for inactives: top-dose activation, negative = inhibition, most hits filed as activators. 2.8% of 320,000 active. AID 485297; note: % of control where 0% means no effect; nearly all actives have a fitted effect of over 60% in size
#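 Luminescence from Amplite-detected luciferase (10 minutes, ambient) reports Rab9 promoter activation. Before that, stable Rab9-luciferase Huh7 cells (1500/well, reduced-serum OP-MEM I plus 10% FBS) were exposed to compound for 24 hours at 37C.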
# Numbers without * were called inactive; u = inconclusive; x = no result shown; [ ] = dose if it differs, or a comment. Only some compounds are listed: those with a hit (about 9.4% of all), similar ones and a draw of the others. Calls come from the whole dose curve; as a rule, active = well fitted curve in the direction sought with a large enough effect; inconclusive = small, poorly fitted or top-dose-only effect, or another doubt; inactive = no such curve, though single readings can be large; an effect the other way counts as inactive or inconclusive. Potency is the fitted concentration of half-maximal effect.
SMILES,SMN2 splice up,NPC1 prom act,ELG1 DNA repair,FLuc counter,ELG1 genotoxic,Rab9 promoter act
Cc1c(C(=O)Nc2nc(-c3ccccn3)cs2)oc2ccccc12,x,16%,5%,9.5µM*,-1%,7%
Cc1ccc(S(=O)(=O)NN/C(=N/S(=O)(=O)c2ccccc2)c2ccccc2)cc1,4%,0%,1%,u,0%,15%
COc1ccc(OC)c(/C=N/NC(=O)c2cc3c(OC)cc(OC)cc3[nH]2)c1,x,9%,21µM*,15µM*,-10%,3%
Cc1ccc(C(C(=O)NCc2ccccc2)N(Cc2ccco2)C(=O)c2snc(C(N)=O)c2N)o1 (centres undefined),x,-1%,u,0%,-16%,0%
COc1ccc(OC)c(NC(=O)CCCOc2cc(=O)n(C)c3ccccc23)c1,11%,x,x,-4%,x,x
C=CCn1c(=O)c(C(=O)Nc2ccccc2C)c(O)c2ccccc21,x,4µM*,u,u,u,4µM*
O=C(CCCCCN1C(=O)[C@@H]2Cc3ccccc3CN2C1=O)Nc1cccc(F)c1,x,-2%,u,4%,-14%,-15%
Cc1nc(-c2noc(-c3cccc(Cl)c3)n2)c(C(F)(F)F)o1,x,5%,15%,u,3%,2%
Cc1ccc(C)c(N2CCN(C(=O)CCc3c(C)nn(-c4ccc(N5CCCC5)nn4)c3C)CC2)c1,x,x,x,-3%,x,x
COc1cccc2cc(C(=O)NCc3ccccn3)c(=O)oc12,1%,u,u,11µM*,u,u
Cc1nc(SCc2cccc(F)c2)c2oc3ccccc3c2n1,x,0%,21µM*,-9%,-8%,-3%
COc1ccc(NC(=O)c2ccc(C)cc2)c(OC)c1,18µM*,u,u,5.4µM*,u,u
O=C(c1ccc(Cl)cc1)n1nc(-c2ccco2)nc1NCc1cccs1,21%,x,x,3%,x,x
CC(C)(C)c1ccc(-c2noc(-c3ccc4c(c3)CCO4)n2)cc1,x,u,u,8.5µM*,u,26%
Cc1ccccc1-c1nnc(-c2ccc(Br)cc2)o1,u,u,u,u,9.2µM*,u
Cc1ccc(-c2nc(Nc3ccc(O)cc3)c3ccccc3n2)cc1,x,15%,u,24µM*,9%,16%
O=c1c2c3c(sc2ncn1/N=C/c1cccnc1)CCCC3,8%,-1%,13%,15µM*,10%,22%
CC(/C=N/NC(=O)C(O)c1ccccc1)=C\c1ccccc1 (centres undefined),22%,u,u,13µM*,7%,u
Cn1ncc2c(Nc3ccc4ccccc4c3)ncnc21,x,u,u,11µM*,u,3.2µM*
Cc1csc2ncc(C(=O)Nc3ccon3)c(=O)n12,-4%,13%,22%,-8%,5%,12%
Cc1ccc(-c2cc(C(=O)Nc3cc([N+](=O)[O-])ccc3C)no2)cc1F,x,x,x,-3%,x,x
Cn1c(CNc2ccc(Br)cc2)nc2ccccc21,x,1.6µM*,u,2.7µM*,u,2.8µM*
CCc1cccc(C)c1NC(=O)COC(=O)c1c2c(nc3ccccc13)/C(=C\c1cccs1)CCC2,-4%,-26%,15µM*,0%,-12%,-31%
CCCOc1ccc(-c2nonc2NC(=O)c2ccco2)cc1OCCC,-12%,x,x,-4%,x,x
O=C(C1CCC1)N1CCc2cc(S(=O)(=O)NCCc3ccccc3)ccc21,-43%,x,x,-8%,x,x
SMILES,SMN2 splice up,NPC1 prom act,ELG1 DNA repair,FLuc counter,ELG1 genotoxic,Rab9 promoter act
Cc1ccccc1-c1n[nH]c(=S)n1/N=C/c1c(C)nn(-c2ccccc2)c1C,14µM*,-2%,0%,1%,-9%,0%
Cc1cc(=O)[nH]c2c1c(-c1ccccc1)nn2C,x,-3%,u,2%,5%,-6%
COCCn1c(SCC(=O)Nc2sccc2C(N)=O)nc2cc(Cl)ccc2c1=O,x,2%,23µM*,-19%,0%,-6%
Cc1c(Cl)cccc1-c1ccc(C(=O)N2CCN(c3ccc([N+](=O)[O-])cc3)CC2)o1,-54%,-1%,16µM*,-1%,-11%,0%
CCCNC(=O)CSc1nc2ccccc2nc1Cc1ccc(Cl)cc1,x,x,x,-5%,x,x
Cc1cc(N=NC(=O)c2ccccc2O)c2ccccc2c1O,-10%,u,u,11µM*,-7%,3.2µM*
N#CC1(O)CCCCC1,5%,x,x,x,x,x
COCCn1c(C)cc(C(=O)Cn2nc(C(=O)O)c3ccccc3c2=O)c1C,25%,30%,u,1.2µM*,8.2µM*,u
COc1ccc2nc(-n3c(O)c(C4=c5ccccc5=NC4=O)[nH]c3=S)sc2c1,-11%,-3%,17%,11µM*,-1%,-5%
Cc1cc(C(=O)COC(=O)c2ccc3c(c2)NC(=O)CS3)c(C)n1CC1CCCO1 (centres undefined),-13%,-5%,u,15µM*,-1%,-4%
C=CCn1c(N)nc2ccccc21,-22%,2%,-7%,2%,-1%,1%
COc1ccc(N/C=C2\CCOC2=O)cc1,-6%,5%,19%,2%,12%,10%
Cc1cccc(NC(=O)c2sc(-n3nc(C)c(CCC(C)C)c3C)nc2C)c1,x,x,x,-6%,x,x
Cc1ccc2nc(COc3ccccc3NC(=O)c3ccc(F)cc3)cc(=O)n2c1,x,x,x,-7%,x,x
Cc1cc(C)c2c(=O)cc(C(=O)Nc3sc4c(c3C(=O)NCc3ccccc3)CCCC4)oc2c1,2%,x,x,2%,x,x
COc1ccc(OC)c(CNC(=O)c2cc(S(=O)(=O)N3CCC(C)CC3)cn2C)c1,x,x,x,-6%,x,x
COc1cc(Cl)ccc1NC(=O)COc1ccccc1C(=O)N1CCN(c2ccc(O)cc2)CC1,-41%,5%,13µM*,-4%,-20%,0%
C[C@H]1Cc2c(COc3ccccc3)nc3c(c2CO1)CN(C(=O)c1ccco1)CC3,7%[9.22 µM],x,x,x,x,x
CCOC(=O)c1ccccc1NC(=O)Cn1c(=O)n(CCCC(=O)NCc2ccc3c(c2)OCO3)c(=O)c2ccccc21,11%,x,x,0%,x,x
O=[N+]([O-])c1ccccc1OCCOc1ccccc1[N+](=O)[O-],x,3.5µM*,u,-8%,11%,2µM*
O=C(Nc1c(Cl)cccc1Cl)c1cc(-c2ccc3c(c2)OCO3)on1,15%,x,x,-22%,x,x
COc1ccc(/C=C(\CC(=O)O)c2nc3ccccc3s2)cc1O,10%,2%,8%,u,6%,-2%
